Only some compounds are listed: those with a hit (about 19% of all), similar ones and a draw of the others.
Shiga toxin inh = inhibitors of Shiga toxin in Vero cells. actives 9.2% (n = 290,000). inhibition, % at 38.7 µM. AID 2315. Vero cells, Shiga toxin protein synthesis inhibition reporter; in the data active means inhibition mostly above about 28%, no sharp cut-off; inactive means mostly below about 43%; further: 0% is about no effect
Marburg entry inh = blocks Marburg virus binding to or entry into cells; AID 540276; Potency, µM (top dose mostly 37.8 µM), without a hit: at the highest dose activity change, negative = inhibition, most hits filed as inhibitors; Marburg virus pseudotyped entry inhibition, cell reporter; actives 1.8% (n = 300,000); calls by dose curve; tested in HEK293 cells; further: potency means the concentration at half of the fitted maximal effect; on the % scale 0 is the no-effect control and ±100 the full control effect
Cycloheximide cs = affects cycloheximide protein synthesis inhibition readout, counter-screen; cell reporter, cycloheximide protein synthesis inhibition counterscreen; max response, %; actives 12% (n = 300,000); in the data active means max response mostly above about 13%, no sharp cut-off; inactive means mostly below about 14%; further: read at 38.3 µM for the half of the compounds with a filed dose; 0% is about no effect
Lassa entry inh = inhibitors of Lassa virus binding or cell entry; actives 1.2% (n = 300,000); Potency, µM (doses to about 37.9 µM), without a hit: top-dose activity change, negative = inhibition, usual class: inhibitors; Lassa virus pseudotype entry inhibition, cell reporter; calls by dose curve; tested in HEK293 cells; further: potency means the concentration at half of the fitted maximal effect; on the % scale 0 is the no-effect control and ±100 the full control effect; nearly all actives have a fitted effect of over 50% in size
Pf growth 48h = P. falciparum growth inhibition at 48 hours (one generation) | Potency, µM (titrated, usually from 28.7 µM), without a hit: top-dose activity change, negative = inhibition, actives largely listed as inhibitors | P. falciparum luciferase growth in erythrocytes, 48 h | actives 5.9% (n = 310,000); further: potency means the concentration at half of the fitted maximal effect; on the % scale 0 is the no-effect control and ±100 the full control effect
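Luminescence readout; reporter = integrated firefly luciferase in P. falciparum. RBC culture at 2% hematocrit, 0.1% parasitemia final, 37 C/5% CO2; decreased signal taken as growth inhibition.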
Pf growth 96h = P. falciparum growth inhibition at 96 hour, primary screen for plastid delayed-death inhibitors. P. falciparum luciferase reporter growth, 96 h. Potency, µM (series often up to 28.7 µM), for the others: top-dose activity change, negative = inhibition, actives largely listed as inhibitors. actives 6.9% (n = 320,000). AID 504834; further: potency means the concentration at half of the fitted maximal effect; on the % scale 0 is the no-effect control and ±100 the full control effect
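Readout is luminescence from an integrated firefly luciferase in P. falciparum. Red cells, 2% hematocrit and 0.05% parasitemia final, were cultured with compound through two parasite generations (96 hours) at 37 C, 5% CO2.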
Active calls of the source: *; ? = inconclusive; nt = no result shown; + = active, no number; [ ] = another dose, or the depositor's remark. Unless noted, the call rests on the fitted dose curve; in most records, active means well fitted inhibition curve with a large enough effect; inconclusive means small, poorly fitted or top-dose-only effect, or another doubt; inactive means no such curve, though single readings can be large or run the other way.

SMILES	Shiga toxin inh	Marburg entry inh	Cycloheximide cs	Lassa entry inh	Pf growth 48h	Pf growth 96h
COc1ccccc1C(=O)NNC(=O)c1ccccc1F	58*	?	47*	6%	192%	-7%
COc1ccc(-c2cc(C(F)(F)F)n3ncc(-c4ccccc4)c3n2)cc1	nt	1%[46.1 µM]	nt	0%[46.1 µM]	nt	nt
COc1ccc(Cn2ccnc2SCC(=O)Nc2nc3ccccc3s2)cc1	nt	nt	nt	-9%[46.1 µM]	nt	nt
CCOC(=O)c1c(/C=N/Nc2ccccc2)c2sc(C)cc2n1C	nt	nt	nt	nt	9.3µM*	?
O=C(NC[C@@H]1CCCO1)c1cccc2c1C(=O)c1ccc(Cl)cc1S2(=O)=O	nt	nt	nt	nt	-3%	?
CC(C)(C)OC(=O)CN1C(=O)S/C(=C\c2ccc(-c3cccc(C(=O)O)c3)o2)C1=O	118*	nt	27*	nt	37%	-2%
CC1CC(C)(C)Nc2ccc(OC(=O)c3ccco3)cc21 (configuration not stated)	121*	?	49*	?	?	-12%
O=C(/C=C/c1ccco1)Nc1cccc2cccnc12	119*	-2%[46.1 µM]	61*	6%	66%	76%
CC1=C(c2ccc(C(C)C)cc2)S(=O)(=O)NC1=NCc1ccc(OC(C)C)cc1	nt	0%[46.1 µM]	nt	0%[46.1 µM]	nt	nt
COc1cc(Cl)ccc1OCc1cc(C(=O)N2CCCCCC2)no1	74*	nt	32*	nt	3%	?
CNS(=O)(=O)c1ccc2nc(NC(=O)c3ccc(N4C(=O)CCC4=O)cc3)sc2c1	-1	-5%	-4	-9%	?	3.7µM*
Cn1ccnc1Sc1nc(Nc2cccc(Cl)c2)nc(N2CCOCC2)n1	-8	0%	6	6%	8.3µM*	nt
CCc1sc(C(=O)Nc2ccc3c(c2)OCO3)cc1C	nt	-29%	nt	?	nt	nt
CCC(C)c1ccc(N(C(=O)c2ccco2)C(C(=O)NC2CCCC2)c2cccnc2)cc1 (configuration not stated)	94*	?	39*	?	1.9µM*	28%
COc1ccc(OCCSc2nc(C)c(Cc3ccccc3)c(=O)[nH]2)cc1	-15	8%[46.1 µM]	-2	-13%[46.1 µM]	26%	-3%
COc1ccc(CSc2nncn2N)cc1[N+](=O)[O-]	8	1%	9	-3%	39%	7.4µM*
COCC(C)NC(=O)CCSc1nc(-c2ccc(OC)cc2)cc(C(F)(F)F)n1 (configuration not stated)	-5	-21%	4	-27%	5.2µM*	9.3µM*
CC1CC(C)CN(CCCNC(=O)COc2cc(=O)n(C)c3ccccc23)C1 (configuration not stated)	-1	-25%	-4	5%	10µM*	-5%
CN(c1ccc(C(=O)NC2CCCC2)cc1)S(=O)(=O)c1ccccc1	8	-2%[46.1 µM]	1	?	0%	0%
CC(C(=O)Nc1cccnc1)N1C(=O)c2ccccc2C1=O (configuration not stated)	16	13%	-2	1%	4%	22%
CCN(CC(=O)N1CCCCCC1)S(=O)(=O)c1ccc(C)cc1	-2	nt	-4	nt	-15%	7.4µM*
CCc1nc(OCCN(C)C)c2oc3ccccc3c2n1	29	6%	26*	?	-31%	8%
Cc1c(C(=O)NC2CCOC2)oc2c(F)cccc12 (configuration not stated)	114*	nt	71*	nt	45%	?
CC(C)c1ccc(C2N3CCCN23)cc1 (configuration not stated)	25	?	8	13%	22%	10%
CCc1nn(CC(=O)NCc2cccnc2)c(=O)c2cc3occc3n12	10	5%[46.1 µM]	-1	19%[46.1 µM]	24%	10µM*
SMILES	Shiga toxin inh	Marburg entry inh	Cycloheximide cs	Lassa entry inh	Pf growth 48h	Pf growth 96h
Oc1ccc(/C=N/Nc2cc(N3CCOCC3)nc(N3CCOCC3)n2)cc1O	-8	?	-1	6%	?	29%
CC1=CC(c2ccccc2)NC(=S)N1 (configuration not stated)	-10	?	-3	-4%	-10%	?
O=C(c1ccccc1)N(Cc1cccs1)C1CCS(=O)(=O)C1 (configuration not stated)	-13	3%	-2	?	43%	0.37µM*
CCN(CC(=O)Nc1ccccc1Br)C1CCCCC1	21	-21%[46.1 µM]	13	14%	-19%	?
CCOC(=O)c1c(NC(=O)c2ccc(S(=O)(=O)N3CCC(C)CC3)cc2)sc2c1CCN(C)C2	nt	nt	nt	0%[46.1 µM]	nt	nt
O=C(Cn1c(=O)oc2cc(S(=O)(=O)NCc3ccccc3)ccc21)N(CCO)Cc1ccccc1	nt	nt	nt	-17%[46.1 µM]	nt	nt
CCN(CC)C(=O)CSc1nc(-c2cccs2)cc(-c2cccs2)c1C#N	-9	?	-1	18µM*	8.3µM*	?
O=C(c1ccc2c(c1)OCO2)N1CCN(c2ccccc2F)CC1	29	?	22*	?	20%	nt
ClC(Cl)c1nnc(-c2ccccc2)c(-c2c[nH]c3ccccc23)n1	+	?	12	-3%	?	9.3µM*
O=C(NCCCN1CCCCCC1)C1CC(=O)N(CCc2ccccc2)C1 (configuration not stated)	-8	0%	1	5%	14%	-27%
COc1ccccc1N1CCN(C2CCN(C(=O)COc3ccccc3)CC2)CC1	-4	-12%[46.1 µM]	-5	?	0%	12%[5.75 µM]
O=C(Nc1ccc(F)cc1)c1ccc(NC(=O)C2CCCO2)cc1 (configuration not stated)	73*	-1%[46.1 µM]	21*	18%	33%	1.9µM*
COc1ccccc1CNC(=O)c1cc2ccccc2o1	23	20%[46.1 µM]	-2	13%[46.1 µM]	-11%	10%
COc1ccccc1N(Cc1ccccc1)S(=O)(=O)c1cccc(C(=O)Nc2ccc(C(C)=O)cc2)c1	44*	35%	46*	-4%	?	3.7µM*
C=CCn1c(O)c(C(C)=NCCc2c[nH]c3ccccc23)c(=O)[nH]c1=O	18	?	-1	18%	-6%	-15%
CC(C)(Nc1ccccc1)C(=O)c1ccccc1	3	?	-4	?	-2%	4%
COc1ccccc1N1CCN(CCCNc2c(C)c(=O)n(C)c(=O)n2C)CC1	nt	?	nt	16%	nt	nt
Cc1noc(C)c1COc1ccc(C(=O)OCC(=O)N2CC(=O)Nc3ccccc32)cc1	-9	0%	-2	1%	4.7µM*	?
Cc1nn(Cc2cccc(C(=O)Nc3ccn(Cc4ccccc4)n3)c2)c(C)c1[N+](=O)[O-]	-8	5%	-6	-18%	?	nt
O=[N+]([O-])c1ccc(CSc2nnc(SCc3ccc(Cl)cc3)s2)cc1	-8	nt	1	nt	17%	?
CCCCCCCNC(=O)C1CC(=O)N(C)C(=Nc2ccc(OC)cc2)S1 (configuration not stated)	-2	?	7	?	-10%	2%

Screens from PubChem.
